# Laboratory results from PubChem BioAssay.
# Activity calls are given as the source filed them. Cut-off read from the data, not from the text of the source, unless noted: active = inhibition above about 80%; inactive = the rest.
# What was measured:
# [1] = growth inhibition of RCMB18 medulloblastoma cells, cell-based, cisplatin and BGB IC40 combos (AID 1671462); conditions: stronger effect = higher value;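 note: cells exposed to compound for four days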
# [2] = growth inhibition of CRL1545 osteosarcoma cells, cell-based, cisplatin and BGB IC20 combos (AID 1671464); conditions: stronger effect = higher value;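 note: cells exposed to compound for 96 hours before readout; 0% = vehicle DMSO and 100% = high DMSO killing control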
# [3] = LFS_MB_P medulloblastoma growth inhibition, cell-based, chromothripsis tumors, cisplatin or BGB combos (AID 1671449); conditions: LFS_MB_P medulloblastoma cells;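 note: cells exposed for 96 hours; 0% = vehicle DMSO and 100% = killing by high DMSO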
# [4] = HDN33 neuroblastoma growth inhibition, cell-based, chromothripsis tumors, cisplatin or BGB combos (AID 1671450); conditions: HDN33 neuroblastoma cells, stronger effect = higher value;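 note: cells exposed to compound for four days; 0% = vehicle DMSO and 100% = cell killing by high DMSO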
# [5] = ICB984 medulloblastoma cell growth inhibition, synergistic combos for chromothripsis tumors, cisplatin or BGB combos (AID 1671451; call rule not given here;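 note: cells exposed for 96 hours before readout; 0% = vehicle DMSO and 100% = killing by high DMSO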); conditions: ICB984 medulloblastoma cells, drug combinations, stronger effect = higher value
# [6] = LFS_MB_1R medulloblastoma cell growth inhibition, synergistic combos for chromothripsis tumors, cisplatin or BGB combos (AID 1671452); conditions: LFS_MB_1R medulloblastoma cells, stronger effect = higher value;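 note: cells exposed for 96 hours before readout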
# [7] = HTB85 osteosarcoma cell growth inhibition, synergistic combos for chromothripsis tumors, BGB or cisplatin IC20 combos (AID 1671453); conditions: HTB85 osteosarcoma cells, drug combinations, stronger effect = higher value;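 note: cells exposed for 96 hours before readout; 0% = vehicle DMSO and 100% = high DMSO killing control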
# [8] = CRL2098 osteosarcoma cell growth inhibition, synergistic combos for chromothripsis tumors, BGB or cisplatin IC20 combos (AID 1671454); conditions: CRL2098 osteosarcoma cells, drug combinations, stronger effect = higher value;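 note: cells exposed for 96 h before readout; 0% = vehicle DMSO and 100% = killing by high DMSO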
# [9] = HD-MB03 medulloblastoma cell growth inhibition, synergistic combos for chromothripsis tumors, BGB or cisplatin IC20 combos (AID 1671455; in the data active = inhibition above about 83%;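 note: 0% = vehicle DMSO and 100% = high DMSO as cytotoxic control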); conditions: HD-MB03 medulloblastoma cells, stronger effect = higher value
# [10] = UWB1.289 ovarian carcinoma cell growth inhibition, synergistic combos for chromothripsis tumors, BGB or cisplatin combos (AID 1671456); conditions: UWB1.289 ovarian carcinoma cells, stronger effect = higher value;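 note: cells exposed to compound for four days; 0% = vehicle DMSO and 100% = killing by high DMSO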
# [11] = LFS_MB_2R medulloblastoma cell growth inhibition, synergistic combos for chromothripsis tumors, cisplatin combos (AID 1671457); conditions: LFS_MB_2R medulloblastoma cells, stronger effect = higher value;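 note: cells exposed to compound for four days before readout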
# [12] = MDA-MB-436 breast carcinoma cell growth inhibition, synergistic combos for chromothripsis tumors, BGB or cisplatin combos (AID 1671458; call rule not given here;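 note: cells exposed for 96 hours; 0% = vehicle DMSO and 100% = killing by high DMSO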); conditions: MDA-MB-436 breast carcinoma growth inhibition, drug combinations, stronger effect = higher value
# [13] = UWB1.289_BRCA1 ovarian cancer growth, cell-based, BGB or cisplatin combinations (AID 1671459); conditions: UWB1.289 BRCA1 ovarian carcinoma, drug combinations, stronger effect = higher value
# [14] = human astrocyte viability loss, single and combined drugs, cytotoxicity control for chromothriptic childhood tumor combination screen, cell-based, BGB or cisplatin IC20 combos (AID 1671460); conditions: Human astrocytes, drug combinations, stronger effect = higher value;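 note: cells exposed to compounds for 96 hours before viability readout; 0% = vehicle and 100% = killing control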
# [15] = growth inhibition of BT084 medulloblastoma cells, cell-based, ICGC_MB145, cisplatin and BGB IC40 combos (AID 1671461); conditions: drug combinations, stronger effect = higher value;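 note: cells exposed to drugs for 96 hours; 0% = vehicle DMSO and 100% = high DMSO full killing control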
# [16] = measured here: BGB IC40 combination, at 0.05 µM
# [17] = measured here: combination with cisplatin, at 0.5 µM
# [18] = measured here: with BGB IC20 combination, at 0.5 µM
# [19] = measured here: with cisplatin IC20 combination, at 0.5 µM
# [20] = measured here: combination with BGB IC40, at 0.05 µM
# [21] = measured here: combination with cisplatin, at 5 µM
structure (smiles),measurement,setting,value
CCC1(O)C(=O)OCc2c1cc1n(c2=O)Cc2cc3cc(O)ccc3nc2-1 (stereo unspecified),inhibition,[1]; [16],-9.73%
same,inhibition,[1]; [17],24.7%
same,inhibition,"[1]; single agent, at 5 µM",49.8%
same,inhibition,[2]; at 0.5 µM,74.6% (inactive)
same,inhibition,[2]; [18],87.6%
same,inhibition,[2]; [19],67.5%
same,inhibition,"[2]; single agent, at 0.05 µM",14.1%
same,inhibition,"[2]; single agent, at 5 µM",99.4%
O=C(CCCCCCC(=O)Nc1ccc(I)cc1)NO,inhibition,"[3]; at 0.5 µM, stronger effect = higher value",14.6% (inactive)
same,inhibition,"[3]; measured here: combination with BGB IC20, at 0.005 µM",-13.9%
same,inhibition,"[3]; measured here: combination with BGB IC40, at 0.005 µM",-26.4%
same,inhibition,[3]; [20],-4.26%
same,inhibition,"[3]; measured here: combination with cisplatin, at 0.5 µM, stronger effect = higher value",55%
same,inhibition,"[3]; measured here: combination with cisplatin, at 5 µM, stronger effect = higher value",112%
same,inhibition,"[4]; BGB combo, at 5 µM",92.7%
same,inhibition,[4]; at 0.5 µM,2.25% (inactive)
same,inhibition,"[4]; cisplatin combo, at 5 µM",96.8%
same,inhibition,[4]; [18],2.67%
same,inhibition,[4]; [19],4.68%
same,inhibition,"[4]; single agent, at 5 µM",96.1%
same,inhibition,"[5]; BGB IC20 combo, at 0.005 µM",-14%
same,inhibition,"[5]; BGB IC40 combo, at 0.005 µM",-21.6%
same,inhibition,"[5]; BGB IC40 combo, at 0.05 µM",79.6%
same,inhibition,[5]; at 0.5 µM,-43% (inactive)
same,inhibition,"[5]; cisplatin combo, at 0.05 µM",78.8%
same,inhibition,"[5]; cisplatin combo, at 0.5 µM",-63.2%
same,inhibition,"[5]; cisplatin combo, at 5 µM",-38.3%
same,inhibition,"[5]; measured here: 5 uM single agent, at 5 µM",-6.51%
same,inhibition,[6]; at 0.5 µM,4.61% (inactive)
same,inhibition,[6]; [20],-30%
same,inhibition,[6]; [17],7%
same,inhibition,[6]; [21],97.8%
same,inhibition,[7]; at 0.5 µM,-14.1% (inactive)
same,inhibition,"[7]; measured here: with BGB IC20, at 0.5 µM",-30.7%
same,inhibition,"[7]; measured here: with BGB IC20, at 5 µM",58%
same,inhibition,"[7]; measured here: with cisplatin IC20, at 0.5 µM",-7.38%
same,inhibition,"[7]; measured here: with cisplatin IC20, at 5 µM",98.3%
same,inhibition,"[7]; single agent, at 5 µM",68.5%
same,inhibition,[8]; at 0.5 µM,-40.1% (inactive)
same,inhibition,"[8]; measured here: combination with BGB at IC20, at 0.5 µM",-46.1%
same,inhibition,"[8]; measured here: combination with cisplatin at IC20, at 0.5 µM",-23.5%
same,inhibition,[9]; at 0.5 µM,12.8% (inactive)
same,inhibition,"[9]; measured here: combo with BGB at IC20, at 0.5 µM",5.06%
same,inhibition,"[9]; measured here: combo with cisplatin at IC20, at 0.5 µM",20.3%
same,inhibition,[10]; at 0.5 µM,14.7% (inactive)
same,inhibition,"[10]; measured here: inhibition with BGB combination, at 0.05 µM",-32%
same,inhibition,"[10]; measured here: inhibition with cisplatin combination, at 0.05 µM",-13.2%
same,inhibition,[11]; at 0.5 µM,-12.8% (inactive)
same,inhibition,[11]; [17],3.62%
same,inhibition,[11]; [21],99%
same,inhibition,[12]; at 0.5 µM,-16.9% (inactive)
same,inhibition,"[12]; measured here: BGB combination, at 0.5 µM",-27.7%
same,inhibition,"[12]; measured here: BGB combination, at 5 µM",49.2%
same,inhibition,"[12]; measured here: cisplatin combination, at 0.5 µM",-20.6%
same,inhibition,"[12]; measured here: cisplatin combination, at 5 µM",53.6%
same,inhibition,"[13]; BGB combination, concentration series, at 5 µM",84.7%
same,inhibition,[13]; at 0.5 µM,7.03% (inactive)
same,inhibition,"[13]; cisplatin combination, concentration series, at 5 µM",105%
same,inhibition,[14]; at 0.5 µM,29.2% (inactive)
same,inhibition,"[14]; measured here: combo with BGB IC20, at 0.5 µM",30.5%
same,inhibition,"[14]; measured here: combo with cisplatin IC20, at 0.5 µM",21.3%
same,inhibition,[15]; at 0.5 µM,12.2% (inactive)
same,inhibition,"[15]; cisplatin combination, at 0.5 µM",29.6%
same,inhibition,"[15]; cisplatin combination, at 5 µM",105%
same,inhibition,"[15]; measured here: BGB IC40 combination 0.05 uM, at 0.05 µM",-26.1%
same,inhibition,"[15]; single agent, at 5 µM",103%
same,inhibition,[1]; at 0.5 µM,20.3% (inactive)
same,inhibition,"[1]; cisplatin combo, at 5 µM",94.9%
same,inhibition,[1]; [16],-10.7%
same,inhibition,[1]; [17],54.3%
same,inhibition,"[1]; single agent, at 5 µM",85.9%
same,inhibition,[2]; at 0.5 µM,46.9% (inactive)
same,inhibition,[2]; [18],39.3%
same,inhibition,[2]; [19],50.7%
same,inhibition,"[2]; single agent, at 0.05 µM",-7.66%
same,inhibition,"[2]; single agent, at 5 µM",95.3%
